This test deals with PPARgamma LBD (GAL4 fusion). In words: luciferase reporter transactivation, fold of solvent control; higher = stronger receptor activation. To be noted: HEK293T, exposure time: 24 h. As to the method:
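HEK293T cells were transiently transfected with a GAL4-DBD fused to the ligand-binding domain of a human nuclear receptor (PPARα, PPARγ, PPARδ, FXR, LXRα, PXR, RARα or CAR), the GAL4-(UAS)5-TK firefly luciferase reporter and a Renilla luciferase normalisation plasmid. Cells were exposed to compound for 24 h in 0.5% DMSO. Firefly/Renilla luciferase was expressed as fold of the solvent control (=1). Values are the mean of 2-3 biological replicates; receptor agonists were used as positive controls.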
For orientation: A reporter such as luciferase makes a cellular process visible.

As for `O=C(O)C(F)(F)C(F)(F)F` [perfluoropropanoic acid], the luciferase reporter transactivation (concentration: 1 µM) stood at 1.14; the luciferase reporter transactivation (concentration: 5 µM) was 1.11; the luciferase reporter transactivation (concentration: 10 µM) came to 1.23; the luciferase reporter transactivation (concentration: 25 µM) is 1.18; the luciferase reporter transactivation (concentration: 50 µM) stood at 1.29; the luciferase reporter transactivation (concentration: 100 µM) is 1.32. For the same compound, the luciferase reporter transactivation came to 1.27 (concentration: 250 µM) and 1.33 (concentration: 500 µM).

For `NS(=O)(=O)C(F)(F)C(F)(F)C(F)(F)C(F)(F)C(F)(F)C(F)(F)C(F)(F)C(F)(F)F` [perfluorooctane sulfonamide], the luciferase reporter transactivation reads like this: (concentration: 1 µM) 0.722; (concentration: 2.5 µM) 1.1; (concentration: 5 µM) 1.08; (concentration: 10 µM) 1.01; (concentration: 100 µM) 1.18.

The record behind these values is the supplement of paper PMC11402862.
